Data published in a collection of fitness landscapes (doi:10.1016/j.celrep.2020.107928).
In all, about 81,000 sequences were measured (“one-hybrid fitness for binding NBS DNA”: median about -0.1, highest 2% from about 0.36 on). For the sample, the highest values were picked, then their nearest neighbours and some sequences at random.

B1: Caulobacter ParB omega fusion; a variant is named by its letters at X, in order, B8GW30 (parent)
chain: MESVVVGEPGMSEGRRGLGRGLSALLGEVDAAPAQAPGEQLGGSREAPIEILQRNPDQPRRTFREEDLEDLSNSIREKGVLQPILVRPSPDTAGEYQIVAGERAWRAAQRAGLKTVPIMVRELDDLAVLEIGIIENVQRADLNVLEEALSYKVLMEKFERTQENIAQTIGKSXSHVANXMRLLXLPDEVQSYLVSGELTAXHARAIAAAADPVALAKQIIEGGLSVRETEALARKAPNLSAGKSKGGRPPRVKDTDTQALESDLSSVLGLDVSIDHRGSTGTLTITYATLEQLDDLCNRLTRGI

Variants of: B1
Assay: one-hybrid fitness for binding NBS DNA (the Noc-binding site; scaled: cognate 1, non-cognate 0); higher = stronger binding
Conditions: with NBS DNA site
Summary of the method: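 On M9-minus-histidine containing 0.1 mM IPTG and 5 mM 3-AT, E. coli USO cells with a HIS3 reporter, site 19 bp from the promoter, grew 48 hours at 37°C to select Caulobacter ParB libraries randomised at four specificity codons. Plasmids from before and after were Illumina-sequenced, with three replicate libraries pooled and variants under 10 reads left out. Fitness is the log change in variant-to-wild-type read ratio, rescaled against cognate and non-cognate.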

| Variant | one-hybrid fitness for binding NBS DNA |
| --- | --- |
| KFTC | ≤ 0.2 |
| SYMR | ≤ 0.2 |
| GWRK | ≤ 0.2 |
| FEGS | ≤ 0.2 |
| RYVR | 0.269 |
| RYHR | 0.471 |
| RYHH | ≤ 0.2 |
| RYKR | 0.744 |
| RYNR | 0.519 |
| RYSD | ≤ 0.2 |
| RYNH | 0.209 |
| RYDR | 0.207 |
| RYSP | ≤ 0.2 |
| RYHP | ≤ 0.2 |
| RYSR | 0.452 |
| RYKG | ≤ 0.2 |
| THIG | ≤ 0.2 |
| RYQP | ≤ 0.2 |
| RYRR | 0.726 |
| RYGR | 0.432 |
| RYYR | 0.404 |
| RYGP | ≤ 0.2 |
| RYPR | ≤ 0.2 |
| RYGH | ≤ 0.2 |
| RYWR | 0.269 |
| RYIR | 0.203 |

| Variant | one-hybrid fitness for binding NBS DNA |
| --- | --- |
| RYQN | ≤ 0.2 |
| RYQR | 0.44 |
| RYLR | 0.354 |
| QYAV | ≤ 0.2 |
| ENTF | ≤ 0.2 |
| ECNK | ≤ 0.2 |
| PSCV | ≤ 0.2 |
| ALDS | ≤ 0.2 |
| AKVC | ≤ 0.2 |
| RYCD | ≤ 0.2 |
| RYCR | 0.377 |
| RYAR | 0.43 |
| RYAP | ≤ 0.2 |
| RYFR | 0.241 |
| RYCN | ≤ 0.2 |
| REYM | ≤ 0.2 |
| RFAG | ≤ 0.2 |
| QMDK | ≤ 0.2 |
| QCRK | 0.478 |
| QCYK | ≤ 0.2 |
| QADK | ≤ 0.2 |
| QSYK | ≤ 0.2 |
| QSRK | 0.376 |
| QARK | 0.37 |
| QLRK | 0.336 |
| QMRK | 0.387 |

| Variant | one-hybrid fitness for binding NBS DNA |
| --- | --- |
| QAYK | ≤ 0.2 |
| QPRK | ≤ 0.2 |
| QMYK | ≤ 0.2 |
| GVLR | ≤ 0.2 |
| WSLR | ≤ 0.2 |
| LIRR | ≤ 0.2 |
| KRDL | ≤ 0.2 |
| YEVL | ≤ 0.2 |
| QTYK | ≤ 0.2 |
| QKNK | ≤ 0.2 |
| QTRK | 0.546 |
| QKDK | ≤ 0.2 |
| QTDK | ≤ 0.2 |
| QKRK | 0.429 |
| YNVR | ≤ 0.2 |
| VWSR | ≤ 0.2 |
| HGEV | ≤ 0.2 |
| TVPQ | ≤ 0.2 |
| CGVE | ≤ 0.2 |
| CGAE | 0.595 |
| CGAR | 0.441 |
| CGFR | ≤ 0.2 |
| FGYR | ≤ 0.2 |
| NGAE | ≤ 0.2 |
| CGYR | ≤ 0.2 |
| FGFR | ≤ 0.2 |

| Variant | one-hybrid fitness for binding NBS DNA |
| --- | --- |
| FGAR | 0.385 |
| ITGA | ≤ 0.2 |
| QREE | ≤ 0.2 |
| CKNS | ≤ 0.2 |
| ATHI | ≤ 0.2 |
| YEAF | ≤ 0.2 |
| WRNM | ≤ 0.2 |
| TRHT | 0.364 |
| LQMW | ≤ 0.2 |
| YQHT | ≤ 0.2 |
| QTGR | 0.813 |
| QSGH | ≤ 0.2 |
| QSGR | 0.547 |
| QSGP | ≤ 0.2 |
| QTGG | 0.204 |
| QIGD | ≤ 0.2 |
| QPGR | ≤ 0.2 |
| QTGM | 0.3 |
| QCGR | 0.764 |
| QIGS | 0.295 |
| QIGR | 0.437 |
| QGGR | ≤ 0.2 |
| LCEP | ≤ 0.2 |
| GKTT | ≤ 0.2 |
| LKMC | ≤ 0.2 |
| WIPG | ≤ 0.2 |

| Variant | one-hybrid fitness for binding NBS DNA |
| --- | --- |
| IPHT | ≤ 0.2 |
| YLLF | ≤ 0.2 |
| SHQN | ≤ 0.2 |
| LRKG | ≤ 0.2 |
| QQKL | 0.327 |
| QQVH | ≤ 0.2 |
| QQVD | ≤ 0.2 |
| QQKE | 0.335 |
| QQKR | 1.1 |
| QQVR | 0.491 |
| AGDY | ≤ 0.2 |
| GMLG | ≤ 0.2 |
| RCVE | ≤ 0.2 |
| YVKV | ≤ 0.2 |
| QRRD | 0.356 |
| QRWP | ≤ 0.2 |
| QRYP | ≤ 0.2 |
| QRRN | 0.547 |
| QRYN | 0.319 |
| QRRS | 0.787 |
| QRWN | ≤ 0.2 |
| QRYD | 0.222 |
| QRYS | 0.646 |
| QRRP | 0.359 |
| QRWS | 0.54 |
| NAHV | ≤ 0.2 |

| Variant | one-hybrid fitness for binding NBS DNA |
| --- | --- |
| FSNM | ≤ 0.2 |
| SRRP | ≤ 0.2 |
| THHR | ≤ 0.2 |
| VCSD | ≤ 0.2 |
| WQLA | ≤ 0.2 |
| RTRG | 0.215 |
| CCQR | ≤ 0.2 |
| CVKA | ≤ 0.2 |
| MAIS | ≤ 0.2 |
| NATF | ≤ 0.2 |
| MAFC | ≤ 0.2 |
| ECWS | ≤ 0.2 |
| QCES | 0.301 |
| QREN | ≤ 0.2 |
| QRES | 0.469 |
| PSVG | ≤ 0.2 |
| QTCH | 0.319 |
| QHCT | 0.294 |
| QLCT | 0.345 |
| QCCT | 0.521 |
| QPCT | ≤ 0.2 |
| QICT | 0.266 |
| QTCD | ≤ 0.2 |
